Compounds with a hit are over-represented: about 21% of the library has one in this group of screens.
IL-1B inflam inh – blocks inflammasome-driven IL-1 beta release; activity change, % at 57.5 µM; 360,000 tested, 4.7% active; THP-1 LPS/ATP IL-1B secretion, AlphaLISA, 16 h; stronger effect = lower value; in the data active means activity change below about -50%; inconclusive means mostly about -30% to -49%; further: on the % scale 0 is the no-effect control and ±100 the full control effect
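Secreted IL-1B measured by AlphaLISA bead assay after 16 h compound exposure of THP-1 cells; compounds (final up to 57.5 uM) added 1 h before LPS (250 ng/mL) and ATP (1.25 mM) stimulation; lower signal means less secretion.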
D3 ag – D3 dopamine receptor (human) agonism; D3R DiscoveRx beta-arrestin cells, luminescence, 90 min; AID 652048; 410,000 tested, 0.58% active; P35462; max activation, %; in the data active means max activation above about 30%; further: 0% is about no effect
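Agonist mode: compounds and dopamine controls were applied to plated cells for 90 min at 37 degrees C after an overnight attachment at 1500 cells/well. Luminescent read-out followed 30 - 60 minutes at room temperature with DiscoveRx detection reagent.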
ClpP mod – qHTS Assay for Activators of ClpP. ATP-dependent Clp protease proteolytic subunit (Bacillus subtilis (strain 168)), P80244. purified B. subtilis ClpP, FRET peptide cleavage, 20 min. Potency, µM (top dose mostly 57.5 µM), for the others: at the highest dose activity change, negative = active. 340,000 tested, 1.9% active. AID 651965, 2013; active means well fitted falling curve with a large enough effect; inconclusive means small, poorly fitted or top-dose-only effect; inactive means no such curve, though single readings can be large or run the other way; further: potency means the concentration at half of the fitted maximal effect; the source files actives as falling curves though it sought activators and does not explain the sign; nearly all actives have a fitted effect of over 65% in size
Target sequence (P80244 whole entry, looked up): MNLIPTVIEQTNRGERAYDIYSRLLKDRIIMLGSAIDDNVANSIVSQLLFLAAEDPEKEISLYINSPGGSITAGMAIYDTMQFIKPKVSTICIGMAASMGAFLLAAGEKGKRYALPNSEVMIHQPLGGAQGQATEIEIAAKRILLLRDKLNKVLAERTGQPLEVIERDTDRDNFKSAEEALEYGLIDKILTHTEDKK
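FRET quenching reversal measured ClpP activation: 10 microg/mL B. subtilis ClpP at pH 8 with the FRET-FV decapeptide, read at 430 nm after 320 nm excitation. The 20-min minus 0-min signal was scaled between DMSO/no-enzyme wells and ADEP (5.8 microM final).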
DRD3 antagonist – blocks the human D3 dopamine receptor. P35462. D3R cells, DiscoveRx beta-arrestin luminescence, antagonist mode; stronger effect = lower value. max response, negative = inhibition, %. 360,000 tested, 2.5% active; in the data active means max response below about -50%; inconclusive means no clear call, values can overlap the other calls; further: on the % scale 0 is the no-effect control and ±100 the full control effect
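Cells plated overnight at 1500 cells/well, then exposed to library compounds with dopamine controls for 90 minutes at 37 degrees C. DiscoveRx reagent added for 30–60 minutes at room temperature; luminescence read, quantitative HTS format.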
TDP1 cell noCPT – qHTS for Inhibitors of human tyrosyl-DNA phosphodiesterase 1 (TDP1): qHTS in cells in absence of CPT; AID 686978, 2013; 420,000 tested, 15% active; Potency, µM (doses to about 46.2 µM), inactives show at the top dose activity change, negative = growth inhibition, usual class: inhibitors; DT40 Tdp1-/- hTDP1 cells, no CPT, ATP luminescence, 48 h; further: potency means the concentration at half of the fitted maximal effect; on the % scale 0 is the no-effect control and ±100 the full control effect; nearly all actives have a fitted effect of over 55% in size
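A cellular qHTS used chicken DT40 cells lacking endogenous Tdp1 but carrying stably transfected human TDP1. Compounds were applied without camptothecin, and cell growth kinetics were judged by ATP-dependent luminescence after ≥48 hr.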
TDP1 cell CPT – DT40-hTDP1 cell growth loss with CPT | chicken DT40 Tdp1-/-;hTDP1 cells + 20 nM CPT, ATP luminescence, 48 h | Potency, µM (doses to about 46.2 µM), inactives show at the top dose activity change, negative = growth inhibition, most hits filed as inhibitors | 420,000 tested, 12% active | AID 686979; further: potency means the concentration at half of the fitted maximal effect; on the % scale 0 is the no-effect control and ±100 the full control effect; nearly all actives have a fitted effect of over 55% in size
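Cell growth measured by CellTiter-Glo luminescence after a minimum 48 h, 37 C compound exposure with 20 nM CPT in Tdp1-knockout DT40 cells stably expressing hTDP1, seeded 400/well; qHTS titration format.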
Active calls of the source: *. Unless noted, the call rests on the fitted dose curve; in most records, active means well fitted inhibition curve with a large enough effect; inconclusive means small, poorly fitted or top-dose-only effect; inactive means flat fitted curve, though single readings scatter.

Screening O=C(c1ccco1)c1nnn(Cc2ccccc2)c1-c1ccccc1 returned IL-1B inflam inh -3.4, D3 ag 2.4, ClpP mod -0.6%, DRD3 antagonist 12.0, TDP1 cell noCPT 20.6µM* and TDP1 cell CPT inconclusive.
Screening CC(C)(C)c1ccc(S(=O)(=O)NCc2ccc(C(=O)NCc3ccccn3)cc2)cc1 returned IL-1B inflam inh -1.6, D3 ag 4.2, ClpP mod -3.7%, DRD3 antagonist 4.1, TDP1 cell noCPT 18.4µM* and TDP1 cell CPT 20.6µM*.
For CCCC(c1nnnn1CC1CCCO1)N1CCN(c2nc3ccccc3s2)CC1 (configuration not stated) the results were IL-1B inflam inh -6.5, D3 ag 4.3, ClpP mod -0.5%, DRD3 antagonist 20.0, TDP1 cell noCPT inconclusive and TDP1 cell CPT inconclusive.
C=Cc1ccc(Cn2c(=O)cc(C)c3c(C)nn(-c4ccccc4)c32)cc1 was read as D3 ag 2.8, ClpP mod -13.4%, TDP1 cell noCPT 0.5% and TDP1 cell CPT -23.6%.
CCN(CC)C(=O)CSc1nc2ccccc2c(=O)n1CC1CCCCC1 was read as IL-1B inflam inh -24.5, D3 ag -1.8, ClpP mod 1.9%, DRD3 antagonist 9.2, TDP1 cell noCPT 16.4µM* and TDP1 cell CPT 23.1µM*.
Screening Cc1nn(C)c(C)c1/C=N/N=C1\CCC2C3CCc4cc(O)ccc4C3CCC12C (configuration not stated) returned IL-1B inflam inh -8.1, D3 ag -1.8, ClpP mod -1.8%, DRD3 antagonist 8.7, TDP1 cell noCPT 11.6µM* and TDP1 cell CPT inconclusive.
Cc1ccc(-c2c[n+](CC(=O)Nc3nc(-c4ccccc4)cs3)c3n2CCC3)cc1 was read as IL-1B inflam inh -27.8, D3 ag -15.3, DRD3 antagonist 5.9, TDP1 cell noCPT 18.4µM* and TDP1 cell CPT 14.6µM*.
COc1cc(-c2nc3oc4ccccc4c(=O)c3c(=O)n2Cc2ccco2)cc(OC)c1OC was read as IL-1B inflam inh inconclusive, D3 ag 0.8, ClpP mod -5.7%, DRD3 antagonist 1.1, TDP1 cell noCPT 20.6µM* and TDP1 cell CPT 18.4µM*.
Cc1cc(N2CCN(C)CC2)nc2ccc(NC(=S)NCCCN3CCc4ccccc4C3)cc12 was read as IL-1B inflam inh -91.9*, D3 ag -20.0, DRD3 antagonist -84.1*, TDP1 cell noCPT inconclusive and TDP1 cell CPT inconclusive.
For CC(C)CNc1ncnc2onc(-c3ccc(Cl)cc3)c12 the results were D3 ag 1.2, ClpP mod -0.8%, TDP1 cell noCPT -25.1% and TDP1 cell CPT -27.1%.
`O=C(C[n+]1ccccc1Cl)c1cccc([N+](=O)[O-])c1` gave ClpP mod -2.6%, TDP1 cell noCPT inconclusive and TDP1 cell CPT inconclusive.
`Cc1ccc(C)n1-c1nnc(N2CCCC(C(=O)Nc3ccccc3Br)C2)s1` (configuration not stated) gave D3 ag 1.6, ClpP mod 4.3%, TDP1 cell noCPT inconclusive and TDP1 cell CPT inconclusive.
`Cc1ccc(NC(=O)c2cc(S(=O)(=O)N3CCC4(CC3)OCCO4)ccc2F)cc1` gave IL-1B inflam inh 0.0, D3 ag -17.5, ClpP mod 0.6%, DRD3 antagonist -14.0, TDP1 cell noCPT -11.3% and TDP1 cell CPT -12.9%.
Screening O=C(N/N=C/c1ccccc1O)c1cc[n+]([O-])cc1 returned IL-1B inflam inh 42.3, D3 ag 3.2, DRD3 antagonist 8.6, TDP1 cell noCPT 29.1µM* and TDP1 cell CPT 14.6µM*.
Screening Cc1cc2ccccn2c1C(=O)c1ccccc1F returned IL-1B inflam inh 9.6, D3 ag -8.3, DRD3 antagonist -13.3, TDP1 cell noCPT inconclusive and TDP1 cell CPT inconclusive.
Cc1ccc(NC(=O)Cn2c(O)c(N=NC(N)=O)c3ccccc32)cc1 was read as IL-1B inflam inh -2.1, D3 ag 0.9, DRD3 antagonist 1.1, TDP1 cell noCPT inconclusive and TDP1 cell CPT inconclusive.
